# Rows were chosen to be rich in hits. Some 1.9% of all compounds tested hit in one or more screens of this group.
# PKM2 activator: qHTS Assay for Activators of Human Muscle isoform 2 Pyruvate Kinase. Pyruvate kinase PKM (Homo sapiens), P14618. purified PKM2, Kinase-Glo ATP luminescence, activation; response scale: 0% is enzyme alone, no compound. Potency, µM (highest dose often 57.5 µM), without a hit: at the top dose activation, usual class: activators. 0.34% of 260,000 active. AID 1631, 2009; also: potency is read from the fitted curve at half-maximal effect; % is scaled to controls: 0 for no effect and ±100 for the full control effect; nearly all actives have a fitted effect of over 55% in size
# Target sequence (P14618 whole entry, looked up, canonical isoform): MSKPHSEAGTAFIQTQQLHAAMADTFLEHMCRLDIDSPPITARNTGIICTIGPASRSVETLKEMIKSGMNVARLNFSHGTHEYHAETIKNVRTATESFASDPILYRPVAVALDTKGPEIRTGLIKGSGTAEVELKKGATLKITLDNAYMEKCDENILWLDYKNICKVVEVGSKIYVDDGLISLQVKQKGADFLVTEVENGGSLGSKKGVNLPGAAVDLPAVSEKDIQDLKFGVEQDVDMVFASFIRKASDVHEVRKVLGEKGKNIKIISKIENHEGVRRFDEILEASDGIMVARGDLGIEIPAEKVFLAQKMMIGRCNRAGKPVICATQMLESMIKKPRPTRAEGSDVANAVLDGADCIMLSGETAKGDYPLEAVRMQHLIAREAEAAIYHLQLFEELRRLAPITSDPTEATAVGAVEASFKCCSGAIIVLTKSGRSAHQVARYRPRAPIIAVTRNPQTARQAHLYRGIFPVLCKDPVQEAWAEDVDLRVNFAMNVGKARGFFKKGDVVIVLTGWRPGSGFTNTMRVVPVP
#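 Purified hPK-M2 (>95%) run at intermediate activity with 0.1 mM ADP and 0.5 mM PEP in 50 mM imidazole pH 7.2, KCl, MgCl2; 1 h room temperature. ATP formed read by Kinase-Glo luminescence; normalized to uninhibited and no-enzyme controls.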
# ClpP mod: qHTS Assay for Activators of ClpP | ATP-dependent Clp protease proteolytic subunit (Bacillus subtilis (strain 168)), P80244 | purified B. subtilis ClpP, FRET peptide cleavage, 20 min | Potency, µM (series often up to 57.5 µM), inactives show top-dose activity change, negative = active | 1.9% of 340,000 active; active = well fitted falling curve with a large enough effect; inconclusive = small, poorly fitted or top-dose-only effect; inactive = no such curve, though single readings can be large or run the other way; also: potency is read from the fitted curve at half-maximal effect; the source files actives as falling curves though it sought activators and does not explain the sign; nearly all actives have a fitted effect of over 65% in size
#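 Buffer: 100 mM Tris/HCl pH8, 100 mM KCl, 0.05% low protease BSA, 2.5% glycerol, 0.01% Tween-20. ClpP 10 microg/mL final; 20 min RT; delta FRET normalized to ADEP and DMSO controls.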
# USP2a inh: qHTS Assay for Inhibitors of Ubiquitin-specific Protease USP2a Using CHOP2 as the Reporter; AID 463254, 2010; 0.01% of 330,000 active; USP2 core, Ub-CHOP2 coupled fluorogenic reporter, 485/531; Potency, µM (top dose mostly 38.3 µM), for inactives: at the highest dose activity change, negative = inhibition, hits mostly inhibitors; Ubiquitin carboxyl-terminal hydrolase 2 (Homo sapiens), O75604;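 also: potency is read from the fitted curve at half-maximal effect; plate controls were DMSO wells for no effect and full inhibition by NEM control for full effect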
#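 Deubiquitinase activity read as fluorescence (485/531 nm) after Ub-CHOP2 cleavage activates the enterokinase reporter on its substrate; USP2 core 10nM, Ub-CHOP2 and substrate 25nM each, 30min compound preincubation then 60min RT; data normalized to NEM, curves fitted.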
# Integrin act MD: qHTS for Activators of Integrin-Mediated Alleviation for Muscular Dystrophy | alpha7betagal myoblasts, beta-gal FDG fluorescence, 48 h | Potency, µM (titrated, usually from 38.3 µM), for the others: at the top dose activation, hits mostly activators | 0.064% of 350,000 active | AID 624291, 2012;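 also: potency is read from the fitted curve at half-maximal effect; 100% = response of the positive control SU9516; nearly all actives have a fitted effect of over 60% in size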
#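 Alpha7betagal+/- myoblasts (passage 13) were plated 16-24 hr, then exposed to compounds (1:260 dilution of DMSO stock) for 48 hours at 37C. After MPER lysis, β-galactosidase reporter activity was read as FDG fluorescence (ex 480/em 540) after 30 minutes.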
# IL-2 act: qHTS of IL-2 Activators. IL-2 activation reporter assay, cell-based qHTS; stimulated with anti-CD3/CD4/CD28 beads; in transgenic mouse T cells. activation, % (series mostly up to about 46 µM). 0.065% of 360,000 active. AID 652025, 2013; in the data active = activation above about 50%; inconclusive = mostly about 30% to 49%; also: 0% is about no effect
#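 EGFP and DsRed fluorescence is measured by plate cytometry in unstimulated transgenic mouse T cells exposed to compound for 60 minutes, then stimulated 18 hours at 37 degrees C with anti-CD3/anti-CD4 beads plus anti-CD28.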
# Pin1 inhibitor: qHTS Assay to Find Inhibitors of Pin1; Peptidyl-prolyl cis-trans isomerase NIMA-interacting 1 (Homo sapiens), Q13526; Pin1 FP peptide displacement, HiFluor488, 10 min; Potency, µM (series often up to 115 µM), for inactives: top-dose activity, negative = inhibition, most hits filed as inhibitors; 0.009% of 390,000 active; active = well fitted inhibition curve with a large enough effect in the polarisation, with a control signal flat, not every such curve was filed as active; inconclusive = small, poorly fitted or top-dose-only effect, or effect the other way, or a change in a side signal; inactive = no such curve, though single readings can be large or run the other way; the % refers to the polarisation; also: potency is read from the fitted curve at half-maximal effect; % is scaled to controls: 0 for no effect and ±100 for the full control effect
# Target sequence (Q13526 whole entry, looked up): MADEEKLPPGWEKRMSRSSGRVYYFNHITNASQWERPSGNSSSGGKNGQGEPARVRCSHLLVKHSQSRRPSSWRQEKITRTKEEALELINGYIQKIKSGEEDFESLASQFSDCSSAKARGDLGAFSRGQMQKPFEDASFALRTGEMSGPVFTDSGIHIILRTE
# * marks the source's active call; other numbers are inactive results; ? = inconclusive; nt = not tested or not shown; [ ] = remark or other dose. Unless noted, calls follow the shape of the dose curve; as a rule, active = well fitted curve in the direction sought with a large enough effect; inconclusive = small, poorly fitted or top-dose-only effect, or another doubt; inactive = no such curve, though single readings can be large; an effect the other way counts as inactive or inconclusive.
SMILES,PKM2 activator,ClpP mod,USP2a inh,Integrin act MD,IL-2 act,Pin1 inhibitor
O=C(Cn1cnc2c(nnn2Cc2ccc(F)cc2)c1=O)N1CCN(c2ccccc2)CC1,1%,25µM*,1%,-14%,1,?
O=S(=O)(NCC1CCC(NS(=O)(=O)c2c(F)cccc2F)CC1)c1ccc2c(c1)OCCO2 (stereo not given),nt,nt,0%,nt,0,-2%
COc1cccc(C2=Nn3c(nnc3-c3cc(OC)cc(OC)c3)SC2)c1,nt,nt,nt,nt,nt,73%
O=C(Nc1ccccc1N1CCOCC1)c1ccc(F)c(S(=O)(=O)N2CCOCC2)c1,nt,-1%,-3%,0%,1,-1%
CC(C)Cn1cc(C(=O)N2CCN(c3ccccn3)CC2)c2c3ccccc3n(C)c2c1=O,-1%,16µM*,-6%,-14%[7.66 µM],0,-1%
CCN(CC(=O)NCc1ccc(F)cc1)C(=O)/C=C/c1ccc(OC)cc1,0%,nt,1%,10%,2,-1%
Cc1cc2c(s1)c1cnn(Cc3ccc(F)c(Cl)c3)c(=O)c1n2C,nt,nt,nt,nt,nt,0%
CCn1c2ccccc2c2cc(/C=C3/C=Cc4ccccc43)ccc21,nt,-2%,nt,nt,nt,nt
CN(C)c1ccc(/C=C2\CCc3ccccc32)cc1,nt,4%,nt,nt,nt,nt
COC(=O)C1=CN(C)C=C(C(=O)OC)C1c1ccsc1,1%,7.9µM*,5%,3%,0,-1%
CCOc1ccc(-c2nc(-c3ccc(OC)cc3)no2)cc1OCC,2%,32µM*,0%,0%,3,10%
Cc1ccc(NS(=O)(=O)c2ccc3c(c2)CCC(=O)N3)cc1Cl,nt,nt,nt,nt,nt,-2%
COCCN(CCOC)c1ncnc2c1c(-c1ccccc1)cn2-c1ccc(C)c(Cl)c1,nt,28µM*,nt,nt,nt,?
Cc1cccc(OCC(=O)Nc2ccc3c(C)cc(=O)oc3c2)c1,-8%,13µM*,5%,34%,4,17%
CCCn1c(=N)n(CC(=O)OCC)c2ccccc21,2%,1%,-3%,2%,1,-8%
O=[N+]([O-])c1ccc(N2CCN(c3ccccc3F)CC2)nc1,nt,1%,5%,5.6µM*,2,-1%
CCC1(C)Cc2[nH]c(=O)c(C#N)cc2CO1 (stereo not given),2%,nt,1%,13%,1,4%
CCOC(=O)CSc1nc2c(c(-c3ccc(C)o3)c1C#N)CCCC2,?,28µM*,-1%,7%,0,13%
COc1cccc(C2c3c(ncn(-c4ccccn4)c3=N)Oc3ccc4ccccc4c32)c1 (stereo not given),nt,nt,nt,nt,nt,28%
O=C(Cn1cnc2ccccc2c1=O)N1CCN(Cc2ccccc2)CC1,-1%,20µM*,2%,4%,1,-11%
c1ccc(-c2ccc(-c3nc(-c4ccccn4)no3)cc2)cc1,-69%,25µM*,0%,-14%,-2,-3%
Cc1cccc(NC2SC(=O)N(c3ccccc3)C2=O)c1 (stereo not given),1%,-1%,1%,-26%,-1,0%
Cc1cccc(NS(=O)(=O)c2ccc(C(C)(C)C)cc2)n1,-3%,4%,-1%,-1%,0,-12%
O=C(CN(c1ccccc1)S(=O)(=O)c1ccccc1)Nc1ccccc1C(=O)NCc1ccco1,2%,?,2%,21%,-1,20%
Clc1ccc2nc(-c3ccc(Br)s3)cn2c1,0%,20µM*,0%,?,1,0%
SMILES,PKM2 activator,ClpP mod,USP2a inh,Integrin act MD,IL-2 act,Pin1 inhibitor
CCOC(=O)c1ccccc1N=N/C(C(C)=O)=C(/C)O,-3%,28µM*,5%,21%,-2,17%
CCCc1cc(N2CCN(C(=O)c3ccco3)CC2)n2c(nc3ccccc32)c1C#N,24%,35µM*,3%,1%,-2,0%
CCCCC(=O)Nc1nc(-c2ccc(S(=O)(=O)N3CCOCC3)cc2)cs1,1%,28µM*,1%,19%,-3,2%
Cc1ccc(C(=O)NCCc2ccccc2)cc1S(=O)(=O)N1CCOCC1,nt,0%,4%,-3%,0,5%
Cc1ccc2c(/C=C/c3ccc(N(C)C)cc3)ccnc2c1C,nt,1%,nt,nt,nt,nt
O=C(C[n+]1cccc2cccc(O)c21)c1ccc2ccccc2c1,nt,-1%,nt,nt,nt,nt
COc1ccc(-c2nc3c(c(=O)[nH]c(=O)n3Cc3ccccc3)n2Cc2ccccc2)cc1,-5%,28µM*,-1%,-10%,1,11%
CCn1c2ccccc2c2cc(C3C(C#N)=C(C)NC(C)=C3C#N)ccc21,-13%,16µM*,-11%,-12%,-1,61%
COc1cc2ccccc2cc1C(=O)Nc1nccs1,2%,-6%,-1%,10%,-4,-2%
O=S1(=O)N=C(Oc2ccccc2-c2ccccc2)c2ccccc21,nt,nt,nt,nt,nt,-6%
COCC(=O)Nc1nc2n(n1)C(c1ccccc1)CC(c1ccc(OC)cc1)N2 (stereo not given),2%,25µM*,3%,-5%[7.66 µM],0,?
COc1ccccc1Oc1coc2c(CN3CCOCC3)c(O)ccc2c1=O,2%,nt,1%,-11%,0,-15%
O=C(CSc1nnc(-c2ccncc2)s1)Nc1ccccc1,4µM*,nt,0%,16%,1,0%
CCCCc1nc2c(c3c1C[C@H](C)OC3)CN(C(=O)c1cccnc1)CC2,0%[11.5 µM],nt,nt,nt,nt,nt
NC1=CC(=O)c2cccc3cccc1c23,1%,nt,9%,nt,nt,nt
Cc1ccc(SC/C(O)=C(\C#N)c2nc3ccccc3s2)cc1,-6%,25µM*,0%,-9%,0,2%
NC(=O)[C@@H]1CCCN1Cc1c(C(=O)N2CCN(C3CCCCC3)CC2)nc2ccccn12,-6%,18µM*,3%,9%,1,-24%
CCOC(=O)c1[nH]c2ccc(OC)cc2c1NC(=O)CCN1CCC(C)CC1,0%,28µM*,?,5%,1,4%
O=C(Nc1ccncc1)c1ccc(NS(=O)(=O)c2cccc(F)c2)cc1,-5%,32µM*,1%,-2%,-1,-1%
CCOC(=O)c1nc(N)c(C(=O)OCC)[nH]1,0%,14µM*,2%,12%,-3,-8%
CC1Cc2ccccc2C[N+]1(C)CC(=O)c1ccc(I)cc1 (stereo not given),nt,1%,nt,nt,nt,nt
COc1cccc(-n2ccnc2SCC(=O)Nc2nccs2)c1,-1%,28µM*,0%,-7%,0,4%

# Assay outcomes from PubChem.
